Screens as filed in PubChem.
dFosB activator = activators of delta FosB homodimer, primary screen, biochemical, fluorescence polarization, TAMRA-CDK5 oligo, single point; actives 0.99% (n = 340,000); Protein FosB (Mus musculus), P13346; purified delta FosB; percent of positive-control signal above neutral wells; activation, % at 25 µM;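 active = mean activation above about 17%, with every replicate also reaching it, limit read from the data, passing the limit was not always enough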
SIRT5 inh = SIRT5 desuccinylase inhibitors, primary screen, biochemical, fluorescence imaging, single point, set 5 | Purified SirT5, succinyl-peptide AMC, trypsin-coupled fluorescence | AID 652115, 2013 | NAD-dependent protein deacylase sirtuin-5, mitochondrial (Homo sapiens), Q9NXA8 | inhibition, % at 15 µM | actives 1.1% (n = 330,000); in the data active = inhibition above about 15%
CDK5 p35 inh = inhibitors of human CDK5/p35 kinase, primary screen, biochemical, single concentration. actives 0.01% (n = 330,000). Recombinant CDK5/p35, ADP-Glo luminescence, 60 min. inhibition, % at 10 µM. Cyclin-dependent kinase 5 (Homo sapiens) + Cyclin-dependent kinase 5 activator 1 (Homo …;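 active = highest replicate inhibition of at least 50% and at least 75% of replicates reaching 50%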
Target sequence (Q00535 whole entry, looked up): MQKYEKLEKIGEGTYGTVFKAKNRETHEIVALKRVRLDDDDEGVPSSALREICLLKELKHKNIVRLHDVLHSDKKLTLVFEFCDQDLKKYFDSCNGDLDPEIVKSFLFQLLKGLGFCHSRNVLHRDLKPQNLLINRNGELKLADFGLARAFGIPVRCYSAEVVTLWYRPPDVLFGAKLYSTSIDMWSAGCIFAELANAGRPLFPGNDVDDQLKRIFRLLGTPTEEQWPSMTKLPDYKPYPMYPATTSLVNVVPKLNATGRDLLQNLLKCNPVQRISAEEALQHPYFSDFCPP
Target sequence (Q15078 whole entry, looked up): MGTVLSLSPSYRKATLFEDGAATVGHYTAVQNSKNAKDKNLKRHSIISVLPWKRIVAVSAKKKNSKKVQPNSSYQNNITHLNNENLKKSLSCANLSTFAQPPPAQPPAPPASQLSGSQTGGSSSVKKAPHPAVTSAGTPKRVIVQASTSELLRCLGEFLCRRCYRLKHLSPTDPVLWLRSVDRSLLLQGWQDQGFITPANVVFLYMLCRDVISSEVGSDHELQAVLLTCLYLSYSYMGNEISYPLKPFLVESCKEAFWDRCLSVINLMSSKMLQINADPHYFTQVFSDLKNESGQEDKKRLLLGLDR
FGF22 binding = binders of human FGF22 protein, primary screen, FGF22 synaptogenesis inhibitor project, biophysical, thermal shift, single point; recombinant FGF22 thermal shift, SYPRO orange fluorescence; percent of sucrose octasulfate shift, DMSO zero; activity (Tm shift, normalised), % at 9.99 µM; Fibroblast growth factor 22 (Homo sapiens), Q9HCT0; actives 1.5% (n = 340,000);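 active = mean Tm shift, scaled 0 neutral to 100 positive control, at about 1.3% or above, every replicate too, limit read from the data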
PglD inh = C. jejuni PglD acetyltransferase inhibitors, primary screen, biochemical, DTNB colorimetric, single point; actives 0.098% (n = 360,000); inhibition, % at 12.5 µM; purified PglD enzyme, DTNB colorimetric CoA detection; in the data active = inhibition above about 16%, passing the limit was not always enough
PvdQ acylase = P. aeruginosa PvdQ acylase inhibitors, primary screen, biochemical, fluorescence, plate reader and imaging, single point; purified PvdQ acylase; inhibition, % at 10 µM; actives 0.063% (n = 340,000); AID 488965, 2010; in the data active = inhibition above about 30%, passing the limit was not always enough
Large screens that a line does not name were inactive. Most compounds without a hit are left out; they make up all but 2.8% or so of the library.

CO[C@H](CN(C)C(=O)Nc1ccc(C(F)(F)F)cc1)[C@H](C)CN(Cc1ccccc1Cl)[C@@H](C)CO	none (no result: dFosB activator, CDK5 p35 inh, PvdQ acylase)
CCOC(=O)/C(C#N)=C1/C(=O)N(Cc2ccccc2)c2ccccc21	SIRT5 inh 21.3 (no result: PglD inh)
CNC(=O)c1[nH]nc2c1CCc1ccccc1-2	none (no result: PglD inh)
Cc1ccc(OCC(=O)N/N=C\c2ccc(O)c([N+](=O)[O-])c2)c([N+](=O)[O-])c1	none (no result: PglD inh)
C[C@@H]1CCCCO[C@@H](CN(C)C(=O)Nc2ccccc2)[C@H](C)CN([C@H](C)CO)C(=O)c2cc(NS(=O)(=O)c3ccc(F)cc3)ccc2O1	none (no result: dFosB activator, SIRT5 inh, CDK5 p35 inh, PvdQ acylase)
Cn1cnnc1Sc1cc(N2CCN(S(=O)(=O)c3ccccc3)CC2)ccc1[N+](=O)[O-]	FGF22 binding 45 (no result: PglD inh)
CS(=O)(=O)N1CCN(c2ccccc2NC(=S)NC(=O)c2cccs2)CC1	FGF22 binding 43 (no result: PglD inh)
COc1ccc(C(=O)NNC(=S)NC(=O)/C=C/c2cccs2)cc1	FGF22 binding 43 (no result: PglD inh)
C[C@@H]1CCCCO[C@H](CN(C)C(=O)Cc2ccccc2)[C@H](C)CN([C@@H](C)CO)C(=O)c2cc(NC(=O)NC3CCCCC3)ccc2O1	none (no result: dFosB activator, SIRT5 inh, CDK5 p35 inh, PvdQ acylase)
CCOc1ccccc1OCC(=O)NNC(=O)Cn1cnc2c1c(=O)n(C)c(=O)n2C	FGF22 binding 44.1
S=c1[nH]nc(-c2cccc(Cl)c2)n1/N=C/c1ccc(-c2ccccc2Br)o1	dFosB activator 42
COc1ccc(CCNC(=O)COC(=O)/C=C/c2cccs2)cc1	FGF22 binding 43 (no result: PglD inh)
CNC(=O)Cn1c(C)cc(=O)c2cccc(C)c21	none (no result: dFosB activator, CDK5 p35 inh, PvdQ acylase)
COC(=O)c1ccc(NC(=O)c2snnc2-c2ccccc2)cc1	none (no result: PglD inh)
O=C(O)CC1=C(Nc2ccccc2)C(=O)N(c2ccccc2)C1c1ccc(Br)cc1 (configuration not stated)	SIRT5 inh 17, FGF22 binding 43 (no result: PglD inh)
CCOC(=O)[C@@H]1[C@H]2COc3ccccc3[C@@H]2N2C(=O)N(c3ccc(C)cc3)C(=O)[C@@]12C	none (no result: SIRT5 inh)
C[C@@H]1CN([C@@H](C)CO)C(=O)c2cc(NC(=O)C3CCCCC3)ccc2O[C@@H]1CN(C)Cc1ccc(C(F)(F)F)cc1	none (no result: dFosB activator, CDK5 p35 inh, PvdQ acylase)
CCC(=O)Nc1ccc2c(c1)OC[C@H](C)N(Cc1ccncc1)C[C@@H](C)[C@H](OC)CN(C)C2=O	none (no result: dFosB activator, CDK5 p35 inh, PglD inh, PvdQ acylase)
CC(=O)c1ccc2c(c1)C1C=CCC1C(C(=O)O)N2 (configuration not stated)	SIRT5 inh 32, FGF22 binding 44 (no result: PglD inh)
Cc1cccc(OCC(=O)N2CCN(S(C)(=O)=O)CC2)c1	FGF22 binding 43 (no result: PglD inh)
COc1ccc(NC(=O)Nc2ccc3c(c2)C(=O)N([C@H](C)CO)C[C@H](C)[C@@H](CN(C)Cc2ccc(Oc4ccccc4)cc2)O3)cc1	none (no result: dFosB activator, CDK5 p35 inh, PvdQ acylase)
Cc1ccc2nc(NC(=O)Cc3cccs3)sc2c1	none (no result: SIRT5 inh, FGF22 binding)
Cc1cc(NS(=O)(=O)c2ccc(NC(=O)c3cnc4scc(C)n4c3=O)cc2)nc(C)n1	none
Cc1cccc(NCC(=O)N/N=C/c2cccc(Br)c2)c1	none (no result: PglD inh)
CN(C)C(=O)C[C@H]1C=C[C@@H](NC(=O)C2CCOCC2)[C@@H](CO)O1	none (no result: dFosB activator, CDK5 p35 inh, FGF22 binding, PglD inh, PvdQ acylase)
COc1cccc(-n2c(SCC(N)=O)nc3ccccc3c2=O)c1	none (no result: PglD inh)
CC(C)NC(=O)N(C)C[C@H]1Oc2ccc(NC(=O)Nc3ccc4c(c3)OCO4)cc2CC(=O)N([C@H](C)CO)C[C@H]1C	none (no result: dFosB activator, CDK5 p35 inh, PvdQ acylase)
COc1ccccc1S(=O)(=O)N[C@@H]1C=C[C@H](CC(=O)NCc2cc(F)cc(F)c2)O[C@H]1CO	none (no result: dFosB activator, CDK5 p35 inh, PvdQ acylase)
Cc1cc(C)cc(OCC(=O)Nc2ccc(N3CCCC3)cc2)c1	dFosB activator 65 (no result: SIRT5 inh, FGF22 binding)
O=C(NCc1cccnc1)c1ccc(Cl)c(S(=O)(=O)N2CCCCCC2)c1	none
Cn1c(CN2CCN(C(=O)c3ccccc3Cl)CC2)nc2cc([N+](=O)[O-])ccc21	FGF22 binding 44 (no result: PglD inh)
COc1ccc2[nH]c(=O)c(CN(Cc3ccccc3)C(=S)NCC3CCCO3)cc2c1 (configuration not stated)	FGF22 binding 43.8 (no result: PglD inh)
COC(=O)C[C@@H]1CC[C@H](NS(=O)(=O)c2ccccc2F)[C@H](CO)O1	none (no result: dFosB activator, CDK5 p35 inh, PvdQ acylase)
CC1(C#CC[N+]2(C)CCCCC2)CCC2C(O1)c1ccccc1OC2(C)C (configuration not stated)	FGF22 binding 43.6
COCCN=c1scc(-c2ccccc2)n1/N=C/c1c[nH]c2ccccc12	none (no result: SIRT5 inh, PglD inh)
O=C(O)CCC(=O)Nc1ccc(-c2nc3ccc(C(=O)c4ccccc4)cc3[nH]2)cc1	SIRT5 inh 34.0
CNC[C@@H]1Oc2ccc(NC(=O)CCN3CCOCC3)cc2CC(=O)N([C@@H](C)CO)C[C@H]1C	none (no result: dFosB activator, CDK5 p35 inh, FGF22 binding, PvdQ acylase)
C[C@H]1CN([C@@H](C)CO)C(=O)c2cccc(NC(=O)Nc3ccc4c(c3)OCO4)c2O[C@H]1CN(C)Cc1ccc(Oc2ccccc2)cc1	none (no result: dFosB activator, CDK5 p35 inh, PvdQ acylase)
CC1=NN(c2ccc(C)cc2)C(=O)/C1=C\C=C\c1ccccc1	none (no result: PglD inh)
CC(Nc1ccccc1N1CCCCC1)C(=O)N1CCc2ccccc21 (configuration not stated)	FGF22 binding 43
Cc1ccc(OCC(=O)Nc2ccc(N3CCN(S(C)(=O)=O)CC3)cc2)cc1	FGF22 binding 43 (no result: PglD inh)
COc1cc(C(=O)N2CCN(c3ccccc3)CC2)c([N+](=O)[O-])cc1OC	FGF22 binding 43
O=[N+]([O-])c1ccc(N2CCNCC2)cc1Sc1nc2ccccc2[nH]1	none (no result: SIRT5 inh, FGF22 binding, PglD inh)
O=c1cnnc(SCc2ccc([N+](=O)[O-])cc2)[nH]1	FGF22 binding 43.5 (no result: PglD inh)
NNc1ccccc1C(F)(F)F	FGF22 binding 43 (no result: PglD inh)
Cc1cccc(CSCCNC(=O)CCSc2ccccc2)c1	FGF22 binding 44
